Screening results: PubChem BioAssay, National Center for Advancing Translational Sciences (NCATS)
Only some compounds are listed: those with a hit (about 2.4% of all), similar ones and a draw of the others.
POLK inh: DNA polymerase kappa (human) inhibition. AID 588579. Q9UBT6. purified Pol kappa, fluorescent DNA synthesis assay, 10 min. Potency, µM (highest dose often 107 µM), for inactives: at the top dose activity, negative = inhibition, hits mostly inhibitors. actives 0.53% (n = 400,000); note: % is set by controls: 0 for no effect and ±100 for the full control effect
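Here, compound and 10 nM enzyme are combined for 15 min at room temperature; adding 50 nM substrate (final) starts DNA synthesis, tracked by fluorescence at 0 and 10 min against buffer-only wells.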
FEN1 inhibitor: human FEN1 inhibition. Recombinant FEN1 flap cleavage, fluorescence, 15 min. actives 0.35% (n = 390,000). P39748. Potency, µM (doses to about 114 µM), for the others: at the top dose activity change, negative = inhibition, actives largely listed as inhibitors; note: % is set by controls: 0 for no effect and ±100 for the full control effect; nearly all actives have a fitted effect of over 65% in size
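Potency values derive from four-parameter Hill fits of normalized qHTS data. The reaction used 10 nM FEN1 preincubated 15 min at room temperature with compound, then 50 nM DNA substrate, read at 0 and 15 min.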
Pol eta inh: inhibitors of human DNA polymerase eta; recombinant Pol eta, fluorescent DNA replication assay; Potency, µM (titrated, usually from 114 µM), without a hit: top-dose activity change, negative = inhibition, most hits filed as inhibitors; actives 1.2% (n = 390,000); Q9Y253; AID 588591; note: % is set by controls: 0 for no effect and ±100 for the full control effect
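Pol eta at 10 nM preincubated with compounds 15 min at room temperature; reaction started with fluorescent substrate (50 nM final) and read kinetically at 0 and 10 min.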
POLB inh: inhibitors of human DNA polymerase beta. AID 485314. P06746. actives 1.3% (n = 340,000). Pol beta primer extension/strand displacement, fluorescence kinetic. Potency, µM (series often up to 114 µM), for the others: top-dose activity change, negative = inhibition, hits mostly inhibitors; note: % is set by controls: 0 for no effect and ±100 for the full control effect
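Human Pol beta at 10 nM; strand-displacement substrate 50 nM final. Compound exposure 15 min at room temperature before start, reaction 10 min at room temperature.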
POLI inh: DNA polymerase iota (human) inhibition | Pol iota fluorescent replication assay, 10 min | Potency, µM (titrated, usually from 115 µM), for the others: top-dose activity, negative = inhibition, actives largely listed as inhibitors | Q9UNA4 | actives 1% (n = 390,000)
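Pol iota at 10 nM preincubated 15 min with compounds at room temperature; reaction started with fluorescent substrate, 50 nM final. Fluorescence read kinetically at 0 and 10 min; buffer-only wells as negative control.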
WRN helicase inh: blocks human WRN helicase. Q14191. WRN helicase unwinding, fluorescent forked duplex, kinetic. Potency, µM (top dose mostly 114 µM), without a hit: top-dose activity change, negative = inhibition, actives largely listed as inhibitors. actives 0.46% (n = 360,000); note: % is set by controls: 0 for no effect and ±100 for the full control effect; nearly all actives have a fitted effect of over 55% in size
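Kinetic fluorescence helicase assay: unwinding of a quenched forked DNA duplex (100 nM final) with 2 mM ATP final raises red fluorescence (525/598 nm). Compounds sat 15 min at room temperature with 20 nM WRN beforehand.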
Active calls of the source: *; ! = not confirmed by another sample; [ ] = remark or other dose. Calls come from the whole dose curve; as a rule, active = well fitted curve in the direction sought with a large enough effect; inconclusive = small, poorly fitted or top-dose-only effect, or another doubt; inactive = no such curve, though single readings can be large; an effect the other way counts as inactive or inconclusive. Potency is the fitted concentration of half-maximal effect.

For O=C(O)c1ccc(N=C2SCC(=O)N2Cc2ccccc2)cc1 the results were POLK inh 3%, FEN1 inhibitor -1%, Pol eta inh -20%, POLB inh 28%, POLI inh 19% and WRN helicase inh -26%.
Screening O=C1C(=O)c2ncccc2-c2cccnc21 returned POLK inh 8.9µM*.
Screening CCc1cc2c(=O)c(-c3nc4ccccc4n3C)coc2c(CN2CCC(C)CC2)c1O returned POLK inh 6%, FEN1 inhibitor 1%, Pol eta inh -25%, POLB inh 43%, POLI inh 22% and WRN helicase inh -7%.
`Cc1nn(-c2ccccc2)c(C)c1/C=N/NC(=O)c1cc(O)cc(O)c1` gave POLK inh 5%, FEN1 inhibitor -18%, Pol eta inh -16%, POLB inh 10%, POLI inh 60% and WRN helicase inh 1%.
O=C1NN(c2ccc(F)c(Cl)c2)C(=O)/C1=C\c1cccc(OC(=O)c2cccs2)c1 was read as POLK inh inconclusive, FEN1 inhibitor -16%, Pol eta inh 20µM*, POLB inh inconclusive, POLI inh inconclusive and WRN helicase inh 50µM*.
Screening N#Cc1c(SCC(=O)Nc2ccccc2C(F)(F)F)sc2c(O)cc(=O)[nH]c12 returned POLK inh inconclusive, FEN1 inhibitor -20%, Pol eta inh inconclusive, POLB inh -16%, POLI inh 32µM* and WRN helicase inh -3%[11.6 µM].
Screening CCCSc1nc2sc3c(c2c(=O)[nH]1)CCN(Cc1ccccc1)C3 returned POLK inh -15%, FEN1 inhibitor 7%, Pol eta inh inconclusive, POLB inh 40µM*, POLI inh 12% and WRN helicase inh -5%.
Screening COc1ccc2c(COC(=O)CC3Sc4ccccc4NC3=O)cc(=O)oc2c1 (centres undefined) returned POLK inh -23%, FEN1 inhibitor -3%, Pol eta inh 20µM*, POLB inh 35µM*, POLI inh inconclusive and WRN helicase inh -13%[11.6 µM].
Cc1c(OCC(=O)N[C@@H](Cc2c[nH]c3ccccc23)C(=O)O)ccc2c1oc(=O)c1ccccc12 was read as POLK inh -13%, FEN1 inhibitor inconclusive, Pol eta inh 79µM*, POLB inh -11%, POLI inh 32% and WRN helicase inh -6%[11.6 µM].
Screening Cc1ccc(C)c(N2CCN(S(=O)(=O)c3c(C)noc3C)CC2)c1 returned POLK inh 0%, FEN1 inhibitor -21%, Pol eta inh 1%, POLB inh 29%, POLI inh 27% and WRN helicase inh 1%.
Screening O=C(c1nc2ccc(Cl)cn2c1CN1CCC(CO)CC1)N1CCc2ccccc2C1 returned POLK inh 0%, FEN1 inhibitor 6%, Pol eta inh -18%, POLB inh 7%, POLI inh 28% and WRN helicase inh -14%.
`Cc1ccc(/C=C/c2nc3ccccc3s2)s1` gave POLK inh -8%, FEN1 inhibitor -15%, Pol eta inh -11%, POLB inh -7%, POLI inh 24% and WRN helicase inh -3%[57.1 µM].
O=C(O)c1ccccc1OCc1nc2ccccc2s1 was read as POLK inh -2%, FEN1 inhibitor 3%, Pol eta inh -20%, POLB inh 18%, POLI inh -25% and WRN helicase inh -11%.
Screening CC(C)N(C(=O)Nc1ccc2nsnc2c1)C(C)C returned POLK inh 50µM*, FEN1 inhibitor inconclusive, Pol eta inh 8.9µM*, POLB inh 10µM*, POLI inh 1µM* and WRN helicase inh inconclusive.
`C/C(=N\Nc1ccc(Cl)c(C(=O)O)c1)c1ccc(N2CCOCC2)cc1` gave POLK inh inconclusive, FEN1 inhibitor -4%, Pol eta inh 28µM*, POLB inh -8%, POLI inh inconclusive and WRN helicase inh -21%.
